Test results from PMC9911399, “Two distinct binding modes provide the RNA-binding protein RbFox with extraordinary sequence specificity”.
Residue numbers refer to the chain shown, from its start. The full ranking holds about 16,000 sequences; the median of “ka relative to ugcaugu” is about 0.0091, and the highest 2% start at about 0.032. The sample holds the highest values, similar sequences and a random draw of the others, so the mix is not that of the screen.

T1: RBFOX1 RRM (Homo sapiens, UniProt Q9NWB1 109-208)
T1 sequence: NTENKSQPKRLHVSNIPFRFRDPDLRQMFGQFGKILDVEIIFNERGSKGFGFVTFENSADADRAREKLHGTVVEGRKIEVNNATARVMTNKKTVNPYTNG

B1: GGGCAUA (DNA:RNA)
RNA: GGGAGACCGGAAUUCAGAUUGUCCGGGCAUAUUAAAUCCCGUCGUAGCCACCA
DNA 1: CAATCTGAATTCCGGTCTCCC
DNA 2: TGGTGGCTACGACGGGATT
B2: GGGGCAU (DNA:RNA)
RNA: B1 RNA with C28G, A29C, U30A, A31U
DNA 1: CAATCTGAATTCCGGTCTCCC
DNA 2: TGGTGGCTACGACGGGATT
B3: CGGGCAU (DNA:RNA)
RNA: B1 RNA with G25C, C28G, A29C, U30A, A31U
DNA 1: CAATCTGAATTCCGGTCTCCC
DNA 2: TGGTGGCTACGACGGGATT
B4: GGGCAUC (DNA:RNA)
RNA: B1 RNA with A31C
DNA 1: CAATCTGAATTCCGGTCTCCC
DNA 2: TGGTGGCTACGACGGGATT
B5: GGGCAUG (DNA:RNA)
RNA: B1 RNA with A31G
DNA 1: CAATCTGAATTCCGGTCTCCC
DNA 2: TGGTGGCTACGACGGGATT
B6: GGGCAUU (DNA:RNA)
RNA: B1 RNA with A31U
DNA 1: CAATCTGAATTCCGGTCTCCC
DNA 2: TGGTGGCTACGACGGGATT
B7: CGCCCAU (DNA:RNA)
RNA: B1 RNA with G25C, G27C, A29C, U30A, A31U
DNA 1: CAATCTGAATTCCGGTCTCCC
DNA 2: TGGTGGCTACGACGGGATT
B8: AGCCGAC (DNA:RNA)
RNA: B1 RNA with G25A, G27C, A29G, U30A, A31C
DNA 1: CAATCTGAATTCCGGTCTCCC
DNA 2: TGGTGGCTACGACGGGATT
B9: UCGCCUU (DNA:RNA)
RNA: B1 RNA with G25U, G26C, A29C, A31U
DNA 1: CAATCTGAATTCCGGTCTCCC
DNA 2: TGGTGGCTACGACGGGATT
B10: GUCAGAA (DNA:RNA)
RNA: B1 RNA with G26U, G27C, C28A, A29G, U30A
DNA 1: CAATCTGAATTCCGGTCTCCC
DNA 2: TGGTGGCTACGACGGGATT
B11: GGGAGAA (DNA:RNA)
RNA: B1 RNA with C28A, A29G, U30A
DNA 1: CAATCTGAATTCCGGTCTCCC
DNA 2: TGGTGGCTACGACGGGATT
B12: CGGAAGA (DNA:RNA)
RNA: B1 RNA with G25C, C28A, U30G
DNA 1: CAATCTGAATTCCGGTCTCCC
DNA 2: TGGTGGCTACGACGGGATT
B13: GGGAAGA (DNA:RNA)
RNA: B1 RNA with C28A, U30G
DNA 1: CAATCTGAATTCCGGTCTCCC
DNA 2: TGGTGGCTACGACGGGATT
B14: GGAGAAA (DNA:RNA)
RNA: B1 RNA with G27A, C28G, U30A
DNA 1: CAATCTGAATTCCGGTCTCCC
DNA 2: TGGTGGCTACGACGGGATT
B15: GGAAGAA (DNA:RNA)
RNA: B1 RNA with G27A, C28A, A29G, U30A
DNA 1: CAATCTGAATTCCGGTCTCCC
DNA 2: TGGTGGCTACGACGGGATT
B16: ACUGGCG (DNA:RNA)
RNA: GGGAGACCGGAAUUCAGAUUGUCCACUGGCGUUAAAUCCCGUCGUAGCCACCA
DNA 1: CAATCTGAATTCCGGTCTCCC
DNA 2: TGGTGGCTACGACGGGATT
B17: CAGGCCG (DNA:RNA)
RNA: B16 RNA with A25C, C26A, U27G, G29C
DNA 1: CAATCTGAATTCCGGTCTCCC
DNA 2: TGGTGGCTACGACGGGATT
B18: GCUCGUC (DNA:RNA)
RNA: B16 RNA with A25G, G28C, C30U, G31C
DNA 1: CAATCTGAATTCCGGTCTCCC
DNA 2: TGGTGGCTACGACGGGATT
B19: GCUUGAG (DNA:RNA)
RNA: B16 RNA with A25G, G28U, C30A
DNA 1: CAATCTGAATTCCGGTCTCCC
DNA 2: TGGTGGCTACGACGGGATT
B20: CGCGCGC (DNA:RNA)
RNA: B16 RNA with A25C, C26G, U27C, G29C, C30G, G31C
DNA 1: CAATCTGAATTCCGGTCTCCC
DNA 2: TGGTGGCTACGACGGGATT
B21: GCUCUUG (DNA:RNA)
RNA: B16 RNA with A25G, G28C, G29U, C30U
DNA 1: CAATCTGAATTCCGGTCTCCC
DNA 2: TGGTGGCTACGACGGGATT
B22: CGUUGAG (DNA:RNA)
RNA: B16 RNA with A25C, C26G, G28U, C30A
DNA 1: CAATCTGAATTCCGGTCTCCC
DNA 2: TGGTGGCTACGACGGGATT
B23: GCUGGUC (DNA:RNA)
RNA: B16 RNA with A25G, C30U, G31C
DNA 1: CAATCTGAATTCCGGTCTCCC
DNA 2: TGGTGGCTACGACGGGATT
B24: GCUUGAA (DNA:RNA)
RNA: B16 RNA with A25G, G28U, C30A, G31A
DNA 1: CAATCTGAATTCCGGTCTCCC
DNA 2: TGGTGGCTACGACGGGATT
B25: CCGCUGG (DNA:RNA)
RNA: B16 RNA with A25C, U27G, G28C, G29U, C30G
DNA 1: CAATCTGAATTCCGGTCTCCC
DNA 2: TGGTGGCTACGACGGGATT
B26: GCGCUUG (DNA:RNA)
RNA: B1 RNA with G26C, A29U, A31G
DNA 1: CAATCTGAATTCCGGTCTCCC
DNA 2: TGGTGGCTACGACGGGATT
B27: GCGCUGG (DNA:RNA)
RNA: B1 RNA with G26C, A29U, U30G, A31G
DNA 1: CAATCTGAATTCCGGTCTCCC
DNA 2: TGGTGGCTACGACGGGATT
B28: GCUUGUC (DNA:RNA)
RNA: B16 RNA with A25G, G28U, C30U, G31C
DNA 1: CAATCTGAATTCCGGTCTCCC
DNA 2: TGGTGGCTACGACGGGATT
B29: GCCGCGC (DNA:RNA)
RNA: B16 RNA with A25G, U27C, G29C, C30G, G31C
DNA 1: CAATCTGAATTCCGGTCTCCC
DNA 2: TGGTGGCTACGACGGGATT
B30: AGCCGGG (DNA:RNA)
RNA: B16 RNA with C26G, U27C, G28C, C30G
DNA 1: CAATCTGAATTCCGGTCTCCC
DNA 2: TGGTGGCTACGACGGGATT
B31: GUUCCGG (DNA:RNA)
RNA: B16 RNA with A25G, C26U, G28C, G29C, C30G
DNA 1: CAATCTGAATTCCGGTCTCCC
DNA 2: TGGTGGCTACGACGGGATT

Each binder was assayed against T1, RBFOX1 RRM (assay: EMSA; HiTS-Eq, 1 nM pool, 10 min; buffer printed only for the single-RNA assays: 10 mM Tris pH 7.5, 150 mM NaCl, 3.4 mM EDTA, 0.001% NP-40, 30 C). Conditions: tags: His6 N-terminal (pET28a); label: 5' 32P.
In short: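 Purified wild-type or mutant RbFox RRM at increasing concentrations was equilibrated with 1 nM of 5′-radiolabelled RNA carrying 7 randomized nucleotides for 10 min in 50 µL. Unbound RNA was separated by 8% native PAGE and sequenced. Relative association constants came from read-count changes of each RNA species compared with the control reaction, normalised to the cognate motif.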

Row | Binder | binding signal
1 | B1 | 0.0114 KA relative to UGCAUGU
2 | B2 | 0.0283 KA relative to UGCAUGU
3 | B3 | 0.0317 KA relative to UGCAUGU
4 | B4 | 0.0179 KA relative to UGCAUGU
5 | B5 | 0.519 KA relative to UGCAUGU
6 | B6 | 0.0157 KA relative to UGCAUGU
7 | B7 | 0.00281 KA relative to UGCAUGU
8 | B8 | 0.00754 KA relative to UGCAUGU
9 | B9 | 0.0126 KA relative to UGCAUGU
10 | B10 | 0.0136 KA relative to UGCAUGU
11 | B11 | 0.0327 KA relative to UGCAUGU
12 | B12 | 0.0191 KA relative to UGCAUGU
13 | B13 | 0.0349 KA relative to UGCAUGU
14 | B14 | 0.0138 KA relative to UGCAUGU
15 | B15 | 0.0149 KA relative to UGCAUGU
16 | B16 | 0.0166 KA relative to UGCAUGU

Row | Binder | binding signal
17 | B17 | 0.00997 KA relative to UGCAUGU
18 | B18 | 0.0303 KA relative to UGCAUGU
19 | B19 | 0.0353 KA relative to UGCAUGU
20 | B20 | 0.0126 KA relative to UGCAUGU
21 | B21 | 0.014 KA relative to UGCAUGU
22 | B22 | 0.0235 KA relative to UGCAUGU
23 | B23 | 0.0255 KA relative to UGCAUGU
24 | B24 | 0.0288 KA relative to UGCAUGU
25 | B25 | 0.0189 KA relative to UGCAUGU
26 | B26 | 0.0323 KA relative to UGCAUGU
27 | B27 | 0.0322 KA relative to UGCAUGU
28 | B28 | 0.0386 KA relative to UGCAUGU
29 | B29 | 0.0197 KA relative to UGCAUGU
30 | B30 | 0.0115 KA relative to UGCAUGU
31 | B31 | 0.0142 KA relative to UGCAUGU
